Screens as filed in PubChem.
Compounds with a hit are over-represented: about 3.7% of the library has one in this group of screens.
Wnt act: Wnt/beta-catenin pathway activators, primary screen, cell-based, plate reader, single point. 300,000 tested, 1.2% active. AID 743398, 2014. activation, % at 9.35 µM. Wnt/beta-catenin reporter cell assay, activator; in the data active = activation above about 30%, passing the limit was not always enough; inconclusive = no clear call, values can overlap the other calls;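 note: 0% = neutral control wells and 100% = positive control wells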
Ecoli rRNA inh: reduced GFP signal of wild-type E. coli, primary screen, bacterial rRNA inhibitor project, GFP/RFP fluorescence, OD600, single point. E. coli WT GFP vs humanized-ribosome RFP mutants, 24 h; active compounds read low; DMSO median 0, no signal -100. GFP signal change (wild-type ribosome), % (test concentration not listed). 350,000 tested, 1.6% active. AID 720706, 2013;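 active = significant combined selectivity score with lowered wild-type GFP, culture density cut under 30%, mutant RFP and density less affected; inactive = any of these conditions unmet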
esBAF inh: Bmi1 luciferase reporter increase in mESCs, primary screen, esBAF inhibitor project, mouse ES cells, Bmi1 luciferase knock-in, single point. 350,000 tested, 2% active. reporter increase, % at 12.5 µM. 24 h; 100% = twice the neutral-well signal. AID 602393, 2012; in the data active = activation above about 40%; inconclusive = no clear call, values can overlap the other calls;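 note: 0% = median of the plate's neutral control wells and 100% = double that signal; a rise in the Bmi1 reporter signal indicates esBAF inhibition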
MITF act: activators of MITF-driven TRPM1 promoter reporter, primary screen, cell-based, SK-MEL-5, luciferase, single point | AID 588334, 2011 | 300,000 tested, 0.75% active | activation, % at 12.5 µM | SK-MEL-5 TRPM1-promoter luciferase, 24 h; % of positive control, neutral wells = 0;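 active = mean activation of at least 80% with every replicate also reaching 80%; inconclusive = mean reaches 80% but some replicate falls short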;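 note: 0% = neutral control wells and 100% = parthenolide positive control wells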
MLL AF4-AF9 inh: inhibitors of AF4 peptide binding to AF9, primary screen, biochemical, AlphaScreen, biotin-AF4 peptide, FLAG-AF9, single point | Protein AF-9 (Homo sapiens), P42568 | inhibition, % at 10 µM | 350,000 tested, 0.47% active;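 active = every replicate reaching a set inhibition limit, whatever the replicate mean, cut at about 25% in these data; inconclusive = mean inhibition reaches that limit but some replicates miss it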;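 note: 0% = plate neutral control median and 100% = total signal loss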
Target sequence (P42568 whole entry, looked up): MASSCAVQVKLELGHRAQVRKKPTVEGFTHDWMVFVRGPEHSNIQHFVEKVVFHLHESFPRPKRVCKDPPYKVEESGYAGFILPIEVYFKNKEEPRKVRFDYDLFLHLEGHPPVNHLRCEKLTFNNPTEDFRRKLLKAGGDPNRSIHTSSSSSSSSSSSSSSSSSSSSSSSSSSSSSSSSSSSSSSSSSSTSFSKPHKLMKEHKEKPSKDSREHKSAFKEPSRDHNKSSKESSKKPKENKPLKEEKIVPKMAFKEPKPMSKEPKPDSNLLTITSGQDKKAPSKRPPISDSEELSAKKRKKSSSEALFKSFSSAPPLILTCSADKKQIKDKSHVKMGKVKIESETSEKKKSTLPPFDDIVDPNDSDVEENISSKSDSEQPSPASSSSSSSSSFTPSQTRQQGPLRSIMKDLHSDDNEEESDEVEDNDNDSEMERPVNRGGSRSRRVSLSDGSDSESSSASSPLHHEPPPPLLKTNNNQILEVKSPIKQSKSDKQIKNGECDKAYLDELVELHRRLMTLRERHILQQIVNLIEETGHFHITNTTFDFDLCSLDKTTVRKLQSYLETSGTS
An asterisk follows results filed as active; ? = inconclusive; . = no result given.

SMILES	Wnt act	Ecoli rRNA inh	esBAF inh	MITF act	MLL AF4-AF9 inh
CC(=O)Nc1ccc(S(=O)(=O)Nc2nc3ccccc3s2)cc1	2	.	.	-3	.
CCOC(=O)CNC(=O)N1CCCC(N(C)CCc2ccccc2)C1 (configuration not stated)	-1	19	-6	0	-2
Cc1ccccc1OCc1nc2c3cnn(C)c3ncn2n1	22	.	66*	.	.
CC(=O)Nc1ccc(C(=O)N(C)c2ccccc2)cc1	.	.	-1	-3	.
O=C(Nc1ncccc1O)c1ccc(Oc2ccccc2)cc1	37*	0	-1	47	-2
CSc1ccc(-c2nc(CN3CCCCC3c3cccnc3)c(C)o2)cc1 (configuration not stated)	0	-21*	?	7	6
O=c1cc(-c2ccccc2)oc2cc(O)ccc12	4	5	?	88*	-14
CCOC(=O)c1cnc(SCC(=O)N2CCN(C(=O)c3ccco3)CC2)nc1N	.	5	-3	.	.
C=CCN(C(=O)c1csnn1)C(C(=O)NC1CCCC1)c1c(F)cccc1Cl (configuration not stated)	-1	-21*	-4	-3	4
CCCOc1ccc(-c2c(=O)n(O)c3ccccc3[n+]2[O-])cc1	14	-2	50*	.	-2
O=C(NCC1CCCO1)c1cc(-c2ccncc2)nc2ccccc12 (configuration not stated)	-3	12	-7	-6	1
CCOc1ccc(CCNC(=O)COC(=O)COc2cc(C)cc(C)c2)cc1OCC	-2	-2	-11	2	-9
CC(=O)NC(c1ccc(C)cc1)c1cc([N+](=O)[O-])c2cccnc2c1O (configuration not stated)	-2	-25*	.	5	0
Cc1cc(C)n(-c2nc(-c3cccc(Cl)c3)cs2)n1	-2	.	49*	.	.
O=C(Cc1ccc(Cl)cc1Cl)Nc1ccncc1Cl	-4	-8	-18	-5	-1
O=c1sc2ccccc2n1COc1ccccc1	.	.	?	10	.
c1ccc(-c2ccc3c(n2)CCCO3)cc1	22	.	28	49	.
COc1ccc(NC(=O)n2ncc3c(C)cccc32)cc1OC	3	10	53*	106*	-3
C=CCn1c(SCC(O)Cn2c3ccccc3c3ccccc32)nnc1-c1ccco1 (configuration not stated)	.	.	.	-9	.
Cc1ccc(C(=O)NCCCc2ccccc2)c(Cl)c1	18	-3	42*	101*	0
O=C(COC(=O)c1c(F)cccc1Cl)NC1CCCC1	3	5	50*	29	-3
Cc1c(C(=O)O)oc2c1C(O)CCC2 (configuration not stated)	-6	-6	-5	.	.
COc1ccc(Oc2ncnc3sccc23)cc1	9	-6	45*	88*	0
O=C(NCCOc1ccccc1F)C1CC(=O)N(Cc2ccccc2)C1 (configuration not stated)	34*	0	-12	1	0
CNC(=O)c1ccc2snnc2c1	-1	3	-8	.	3
SMILES	Wnt act	Ecoli rRNA inh	esBAF inh	MITF act	MLL AF4-AF9 inh
O=C1OCCC1Sc1nnc(-c2ccc(Cl)cc2)n1Cc1ccccc1 (configuration not stated)	-5	.	.	-9	.
O=C(NCCS(=O)(=O)c1ccc(Br)cc1)c1ccc(Cl)cc1	1	.	-7	5	-1
Cc1cccc2nc(-c3ccccc3)c(-c3ccc(CN4CCC(c5nc6ccccc6[nH]5)CC4)cc3)nc12	-2	-14	.	.	.
O=C(c1cc2ccccc2o1)N1CCN(Cc2nc3ccccc3s2)CC1	2	-13	45*	.	0
CCN(CC(=O)NCc1ccc(F)cc1)C(=O)C(C)Oc1cccc(Cl)c1 (configuration not stated)	2	-1	20	5	1
O=C(COc1ccccc1)NNc1nc2ccccc2s1	-5	-28*	8	-2	.
O=c1[nH]c(CSc2ccccn2)nc2ccccc12	31*	5	.	59	1
Nc1c(C(=O)Nc2ccc3c(c2)OCCO3)nnn1Cc1ccc(Br)cc1	36*	3	126*	111*	-6
N=C1SC(c2ccccc2)C(=O)N1c1ncc(Cc2ccccc2)s1 (configuration not stated)	-4	-53	.	-13	?
Cc1cccc(OCC(=O)OCC(=O)Nc2sccc2C(N)=O)c1	2	-4	3	-5	-2
N#CC(=C1C=C(Br)C(=NO)C=C1Cl)c1cccc2ccccc12	-3	-10	4	.	26*
COc1ccc(-c2cn3c(C)c(C(=O)Nc4cccc(C)n4)sc3n2)cc1	-1	-30*	55*	13	-15
Cc1cc(NC(=O)CCC(=O)N(Cc2ccco2)C(C(=O)NCC2CCCO2)c2ccncc2)no1 (configuration not stated)	-2	14	.	4	-3
CC(C)c1ccc(C(=O)N2CCCC(c3cc(C(=O)Nc4ccccc4Cl)no3)C2)cc1 (configuration not stated)	-3	1	-1	.	2
O=c1nc(/C=C/c2ccc(O)c(O)c2)oc2ccccc12	.	.	-11	82*	.
CCC(=O)N1CC2(C1)CN(Cc1cccc(Cl)c1)[C@H](CO)c1c2c2ccc(OC)cc2n1C	.	-6	.	.	6
CCOC(=O)CN1C(=O)S/C(=C\c2ccc(-c3cccc(C(=O)O)c3C)o2)C1=O	21	-8	.	.	3
CN(C)c1ccc(O)c2c1CC1CC3[C@@H](N(C)C)C(=O)C(C(N)=O)=C(O)[C@]3(O)C(=O)C1=C2O (some centres not stated)	-4	-56	17	-12	-6
CCc1sc(-c2c(C#N)c(N)nc3c2CCCCCC3)cc1[N+](=O)[O-]	-8	.	0	-8	.
Cc1ccc(S(=O)(=O)/N=C(/Nc2ccc(O)c(C(=O)O)c2)c2ccccc2)cc1	57*	2	0	-2	-3
CCN(CC)CCCNC(=O)c1cc(-c2ccccc2)c(N2CCCCC2)s1	2	-14	-31	-2	29*
CCNC(=O)COc1ccc(-c2ccccc2)cc1	40*	.	19	.	.
Fc1cccc(Cl)c1CN1CCN(c2nc3ccccc3s2)CC1	27	-21	70*	77	-1
Cc1c(CCOC(=O)c2ccccc2)sc[n+]1Cc1ccccc1	-2	-11	.	4	-1
C[C@H](CO)N1C[C@H](C)[C@H](CN(C)Cc2cccnc2)Oc2cc(-c3ccncc3)ccc2S1(=O)=O	.	-4	-2	.	-1
COc1cccc(C2=N/C(=C\N(C)C)C(=O)O2)c1	-1	.	39	.	.
Cn1c(=O)c2nc(-c3ccccc3)c(-c3ccccc3)nc2n(C)c1=O	-1	-20*	.	-9	3
COc1ccc(C2CC(=O)C=C(NCc3ccc4c(c3)OCO4)C2)cc1 (configuration not stated)	3	-24*	.	.	13
